# Whole data set: some 33,000 sequences, median “E-score (-0.5 to 0.5)” near -0.035, cut for the highest 2% near 0.34. What follows is part of a selection rich in the highest values, with near analogues and random picks from the rest.
# Biological target: T1, Mot3 (UniProt P54785)
# T1 sequence: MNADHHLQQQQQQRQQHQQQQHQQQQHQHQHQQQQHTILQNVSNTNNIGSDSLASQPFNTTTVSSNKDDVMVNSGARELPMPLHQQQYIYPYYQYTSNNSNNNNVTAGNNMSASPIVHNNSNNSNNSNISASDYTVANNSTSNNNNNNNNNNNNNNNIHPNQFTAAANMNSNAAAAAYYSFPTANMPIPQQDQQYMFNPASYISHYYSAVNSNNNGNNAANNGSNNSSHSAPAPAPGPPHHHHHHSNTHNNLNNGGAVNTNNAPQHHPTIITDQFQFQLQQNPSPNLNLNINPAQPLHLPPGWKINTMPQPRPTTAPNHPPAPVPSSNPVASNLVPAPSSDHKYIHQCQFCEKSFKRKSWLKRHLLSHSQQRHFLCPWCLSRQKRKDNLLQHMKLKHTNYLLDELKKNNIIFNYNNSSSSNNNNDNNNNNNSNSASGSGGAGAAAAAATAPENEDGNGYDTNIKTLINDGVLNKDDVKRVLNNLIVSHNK
# Assay: PBM E-score (8-mer binding enrichment) (E-score (-0.5 to 0.5)); higher = stronger / more preferred TF binding
# Settings: protein concentration: 200 nM; construct: GST-full length
# Procedure: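 Universal 'all 10-mer' protein binding microarrays (Agilent AMADID 015681) probed with GST-tagged S. cerevisiae TFs (full-length or DBD) made by in vitro transcription/translation (PURExpress), about 100-200 nM. Bound TF was detected with fluorescent anti-GST. Each ungapped 8-mer (which stands for itself and its reverse complement) is scored by the PBM enrichment score (E-score), a modified Wilcoxon-Mann-Whitney statistic from -0.5 to +0.5, computed with the Universal PBM Analysis Suite. Scale: above 0.35 generally sequence-specific binding.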
row,Sequence,PBM E-score
1,CCAAGACG,-0.236
2,ATCAGGAC,-0.157
3,TCTACCCA,-0.077
4,ACATGTAG,0.388
5,CGTTTGTC,-0.0445
6,AAAGGCTT,-0.0548
7,ATTTAACC,0.0628
8,TACAGGAA,0.43
9,AACAGGAC,0.19
10,AATACAAG,0.313
11,AGGACACT,-0.159
12,AAAGGTTC,0.12
13,ATGTATTC,0.363
14,CCCTACAG,-0.128
15,AGTATCGA,0.122
16,CTGTACAC,0.265
17,ATGGAGGA,0.0248
18,CTTGCCCC,-0.209
19,ATCTTCAT,-0.0494
20,CCGTGTTC,0.27
21,ACAGGCGT,0.172
22,TAGGGGGA,-0.264

row,Sequence,PBM E-score
1,CGCTGTTA,-0.0162
2,ATAACATC,0.21
3,GCGTGTCC,0.0864
4,ATGCAGGA,0.0312
5,TCTATAGA,-0.152
6,CGGAACCC,-0.0527
7,CCATTACA,0.337
8,AGAGCCTC,-0.422
9,CGCCTGCA,0.23
10,AGGAAAGC,0.405
11,CACAATCG,0.018
12,CAGGCATC,0.402
13,CATTCCGC,-0.146
14,CTTGCCGA,-0.0816
15,CTTCCTGC,-0.0264
16,AAAGGCAG,0.282
17,AACACGAA,0.33
18,TCAAGGCA,0.458
19,AGGTACAG,0.332
20,CTTAAAGC,0.00562
21,ACGTAACG,0.0865
22,CACGGTCA,0.212

row,Sequence,PBM E-score
1,AAGGAAGG,0.176
2,ATGCTTAG,0.0516
3,AGGTCGAG,-0.141
4,GCCTTGTA,0.354
5,GTCTCATA,-0.0702
6,CTAAGGAA,0.366
7,ATGGAAAG,0.0416
8,AACAGCAA,0.0647
9,CTTTGTAA,0.355
10,AGAATCAC,-0.211
11,CTAGGCAC,0.485
12,ACTGCGGC,-0.227
13,AAGGTACC,0.419
14,AAAATACA,0.298
15,AACAGGAT,0.0971
16,GAAGCTAC,-0.0982
17,GCGGGTCA,0.0734
18,AGATGTAA,0.272
19,AATCTCTA,-0.0669
20,CAGGTCGA,0.148
21,AAGTAGGG,-0.08
22,GCATGTAC,0.321

row,Sequence,PBM E-score
1,AGCGTGTG,0.147
2,AGGCATCA,0.409
3,TGGTGTAA,0.186
4,CGCGCTGC,-0.0871
5,GCCAGGCC,-0.25
6,CCATGTGA,0.141
7,GTACAGGA,0.343
8,AAGCGAGT,-0.0166
9,GCATTCTA,0.0333
10,GGCCGGAC,-0.187
11,ATTGTGTC,0.139
12,AACTCTAG,0.00906
13,GCAAAAAA,0.203
14,CAGGAAAC,0.445
15,GGGAAATA,0.0874
16,AAACATGG,0.222
17,CTTTGAAC,-0.158
18,AGTTCGAC,0.0301
19,ACATGCGC,0.251
20,AGGTAATC,0.344
21,GCATGACA,0.116
22,CCGTGTCC,0.0332

# From the supplement of paper PMC3334620
